# Compounds without any hit were thinned out: in the full panel of roughly 83,000, 20% have a hit.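 Treatment: one concentration, 48 hours, 96-well format. Scoring: percent growth, with anything below 10 considered active.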 A number with no mark means an inactive call. The source made the active and inactive calls.
# How the values were obtained:
# Experiment in all cases: NCI-60 one-dose screen, 48 h (100 = growth as untreated, 0 = no growth, -100 = all killed)
# Details in all cases: 10 µM unless noted
# [1] = system: NCI-H23 lung
# [2] = system: NCI-H226 lung
# [3] = system: NCI-H322M lung
# [4] = system: HOP-62 NSCLC
# [5] = system: NCI-H460 lung
# [6] = system: NCI-H522 lung
# [7] = system: A549/ATCC NSCLC
# [8] = system: 786-0 renal
# [9] = system: COLO 205 colon
# [10] = system: DU-145 prostate
SMILES,growth [1],growth [2],growth [3],growth [4],growth [5],growth [6],growth [7],growth [8],growth [9],growth [10]
COc1cccc(C2C(C#N)=C(N)Oc3cc(OC)ccc32)c1 (centres undefined),16.2%,72.6%,32.6%,24.6%,7.42% (active),-38.4% (active),15.6%,29.9%,-73.4% (active),-15.2% (active)
NC(=O)SCC(=O)Nc1ccccc1-c1ccccc1,97.2%,117%,106%,116%,116%,50.1%,91.7%,95.5%,95.3%,
O=C1Nc2ccccc2C12Nc1cc(Cl)ccc1S2 (centres undefined),78.4%,90.8%,87.1%,98.4%,87.5%,82.6%,98.7%,98.4%,98.3%,85.9%
Cc1nn(-c2ccccc2)c2ncc3c(c12)C(=O)N(Cc1ccccc1)C3=O,63.9%,-14.2% (active),58.6%,1.26% (active),4.79% (active),59.9%,13.9%,-4.88% (active),32.9%,98.9%
CC12CCCCC1C(C(N)=O)C(=O)O2 (centres undefined),101%,118%,104%,109%,110%,108%,106%,101%,112%,
NC(N)=NC(N)=NCCCc1ccccc1,50.2% [100 µM],63.4% [100 µM],84.6% [100 µM],65.1% [100 µM],81.6% [100 µM],47.2% [100 µM],62.3% [100 µM],56.2% [100 µM],,
COc1cc2cn3c4ccc(O)cc4nc(N)c3c2cc1OC,0.98% (active),25.7%,28.7%,11.9%,1.19% (active),-39.4% (active),18.4%,6.11% (active),,
CC(O)c1nc2c(c(=O)n(C)c(=O)n2C)n1C (centres undefined),114%,104%,98.5%,85.5%,107%,90%,91.2%,105%,108%,122%
CCC1=C(c2ccc(OC)cc2)C(C)(C)Oc2c1ccc(O)c2CN1CCCC1,13.1%,29%,47.7%,18.7%,-38.1% (active),30.4%,67.1%,34.2%,77.1%,64.8%
Cc1scc2c1N(C(=O)CN1CCN(C)CC1)c1ccccc1NC2=O,93.9%,109%,105%,103%,124%,104%,104%,98.8%,108%,118%
C[C@]12CC[C@@H]3c4ccc(O)c([N+](=O)[O-])c4CC[C@H]3[C@@H]1CC[C@@H]2NS(=O)(=O)c1ccc(C(F)(F)F)cc1,28%,53.7%,54.1%,56.2%,10.5%,-67.8% (active),19.5%,43%,98%,47.4%
COc1ccc2[nH]cc(/C=C3/C(=O)Nc4ccc(F)cc43)c2c1,75.8%,91.5%,94%,105%,83.3%,81.5%,72.3%,115%,97.7%,95.3%
COc1ccc(OC)c(NC(=O)c2cc3oc4ccccc4c3cc2O)c1,87.4%,90.7%,101%,72.4%,100%,90.6%,88.4%,93.1%,88.8%,106%
O=C(Nc1ccc(Cl)cc1)c1cc2c(cc1O)[nH]c1ccccc12,-22.5% (active),35.9%,26.9%,-2.15% (active),12.5%,-14.4% (active),30%,6.54% (active),87.3%,28.4%
CC(CCC(=O)O)(NC(=O)c1ccc([N+](=O)[O-])cc1)C(=O)O (centres undefined),98.4%,111%,107%,92.8%,107%,106%,107%,105%,107%,104%
CCCCCCCCSc1ncnc2c1ncn2CO,50.8%,58.5%,140%,82.7%,86.6%,66.4%,102%,85.5%,104%,90.9%
COc1ccc2nccc(/C=C/c3ccnc4ccc(OC)cc34)c2c1,104%,131%,120%,114%,100%,112%,66.1%,105%,119%,104%
COc1ccc2nc3cc(Cl)ccc3c(Nc3cc(C(C)C)c(O)cc3C)c2c1,40.1%,79.5%,51.5%,58.2%,35.3%,-20.1% (active),14.5%,35.5%,15.7%,52.3%
CCOC(=O)C1=C(C)N2C(=NC3=C(CCC/C3=C\c3ccc(Cl)cc3)C2c2ccc(Cl)cc2)S1 (centres undefined),10.9%,47.5%,101%,88.2%,51.8%,58%,5.11% (active),-0.562% (active),8.78% (active),-0.137% (active)
COc1cc2c(C#N)n3c(c2cc1OC)C(=O)C(c1ccccc1)Oc1ccccc1-3 (centres undefined),20.5%,21.8%,85.5%,53.8%,66.9%,-32.4% (active),11.5%,48.5%,80.3%,72.8%
Fc1ccc([C@@H]2CCNC[C@H]2COc2ccc3c(c2)OCO3)cc1,82.5%,83.2%,73.2%,79%,73.5%,64.6%,83%,68.2%,-77.5% (active),92.1%
C/C(=C\CCc1ccsc1)CC/C=C(\C)CCCN1CCC(CO)CC1,61.4%,63.4%,76.2%,62.1%,-46.3% (active),27.7%,36.6%,5.43% (active),-54.9% (active),64.5%
O=C(Nc1ccncc1)C(=O)c1cn(S(=O)(=O)c2cccc(F)c2)c2ccccc12,34%,75.8%,101%,52.7%,65.4%,-12.5% (active),67.3%,61.7%,106%,50%
CN(C)c1cccc2c(S(=O)(=O)N[C@H]3CC[C@H]4[C@@H]5CCc6cc(O)ccc6[C@H]5CC[C@]34C)cccc12,40.8%,51%,57.3%,66.8%,7.05% (active),-10.5% (active),18.5%,34.9%,8.09% (active),24%
O=C1NCN(c2ccccc2)C12CCN(CCCC(c1ccc(F)cc1)c1ccc(F)cc1)CC2,72.9%,94.1%,60.4%,82.9%,37.3%,61.2%,57.8%,49.2%,27.1%,76%
O=C(Nc1nc2ccccc2s1)c1cc(-c2ccc(F)cc2)n2nc(-c3ccccc3)cc2n1,68.7%,89.1%,60.1%,63.8%,29.3%,101%,51.2%,11.7%,65.2%,89.1%
CN(C)c1nc(N)nc(Cn2c(-c3nonc3N)nc3ccccc32)n1,90.4%,91.3%,103%,81%,95.6%,77.5%,86.7%,99.2%,83.7%,109%
COc1cc(/C=C2\COc3ccc(O)c(O)c3C2=O)cc(OC)c1,49.1%,68.3%,29.2%,2.74% (active),10.5%,-42.1% (active),24.6%,-29.4% (active),32.5%,9.48% (active)

SMILES,growth [1],growth [2],growth [3],growth [4],growth [5],growth [6],growth [7],growth [8],growth [9],growth [10]
COc1ccc(/C(=C2\O[C@@H]([C@H](O)CO)[C@H]3OC(C)(C)O[C@@H]23)c2cc(OC)c(OC)c(OC)c2)cc1O,89.8%,110%,109%,88.4%,107%,57.5%,89.4%,94.3%,126%,87.1%
CCN(CC)c1ccc(N=Nc2cc(Cl)ccc2Cl)c(NC(=O)CCC(=O)O)c1,101%,98.1%,111%,86.6%,108%,106%,101%,108%,106%,108%
CN(C)c1ccc2[nH]c3c(C(N)=O)cc(=O)c(=O)c=3oc2c1,34.9%,87.7%,109%,20.7%,38.4%,11.2%,33.8%,80.4%,101%,71.9%
C=C1c2c(C)nn(-c3ccc(C#CCOC4OC(CO)C(O)C(O)C4O)cc3)c2N(C)C23C[C@H]1C1(C)c4c(C)nn(-c5ccc(C#CCOC6OC(CO)C(O)C(O)C6O)cc5)c4N(C)C(C)(C[C@H]12)C3 (some centres undefined),12.4%,23.4%,1.68% (active),3.61% (active),-45.9% (active),-3.82% (active),24.9%,17.2%,8.45% (active),16.9%
C=C(C[C@@](O)(C(=O)Oc1ccccc1)C(=O)C1CCCCC1)c1ccccc1,103%,108%,112%,108%,107%,91.8%,92.2%,98.9%,120%,110%
COc1ccc(Nc2ccnc(NCCCNc3ccnc4cc(Cl)ccc34)n2)cc1,58.1%,69.6%,3.32% (active),46.9%,-56.5% (active),-55% (active),-14.5% (active),-97.7% (active),-65% (active),22.4%
NC(=Nc1ccccc1)SCCCCSC(N)=Nc1ccccc1,71.2%,95%,85.2%,82.2%,101%,79.1%,85.1%,79.5%,125%,93.5%
Clc1ncn[nH]1,106%,102%,98.4%,98.6%,111%,94.9%,98.1%,103%,104%,110%
CC(C)[C@H]1CC[C@H]2[C@@H](CC[C@H]3[C@](C)(CN)CCC[C@]23C)C1,88.4%,105%,15.3%,56.3%,-66.1% (active),80%,87%,72.9%,-82.6% (active),11.2%
COc1ccccc1[C@H]1c2[nH]c3ccccc3c2C[C@H]2C(=O)N(CCCCCCC(=O)NO)CC(=O)N12,52.3%,91.6%,76.1%,50.2%,62.8%,10.5%,76.5%,89.4%,26.9%,43.7%
O=C1C[C@@H]2/C(=C(O)\C=C\c3ccccc3)C(=O)C=C[C@@H]2O1,77%,39.9%,26.1%,2.64% (active),12.1%,-66.3% (active),36.7%,-46.7% (active),-73.4% (active),-16.8% (active)
CCOC(=O)C1=NN(c2ccc(Cl)cc2)C2C3N(c4ccc(Cl)cc4)N=C(C(=O)OCC)N3c3ccccc3N12 (centres undefined),87%,107%,98.5%,114%,106%,88.7%,99%,95.6%,128%,118%
Nc1nc(N)c([N+](=O)[O-])c(=O)[nH]1,97.8%,102%,104%,84.7%,106%,103%,97.8%,110%,109%,113%
COc1ccc(-c2cc(Cc3cccs3)c(=O)n(Cn3ccc4ccccc43)n2)cc1,105%,104%,110%,105%,115%,95.5%,104%,110%,110%,110%
Cc1cc2c(C#N)n3c(c2cc1C)C(=O)C(c1ccccc1)Oc1ccccc1-3 (centres undefined),21%,34.6%,81.8%,35.7%,42.1%,-35.7% (active),4.49% (active),41.7%,56.6%,64.4%
CCCCCCCCCCCCCCCCCC1=NC(C)(C)CN1CCO,38.9%,17.6%,59.8%,-74.9% (active),-51.7% (active),-58.2% (active),-28.9% (active),-53.6% (active),-59.9% (active),2.01% (active)
Fc1ccc(-c2nnc(/C=C/c3cn(-c4ccccc4)nc3-c3ccccc3)o2)cc1,88%,92.8%,95.5%,87.4%,78.6%,85.3%,75.2%,89.8%,94.2%,110%
c1cncc(CNc2ccccc2-c2nnc(Nc3ccc4c(c3)OCO4)o2)c1,18%,-14% (active),46.6%,27.2%,9.93% (active),3.02% (active),20%,37%,-39.8% (active),1.3% (active)
Cc1cc(C(C)(C)c2cc(C)c(O)c(CN(C)C)c2)cc(CN(C)C)c1O,105%,96.5%,70.7%,99.8%,101%,85.7%,97.7%,73.1%,89%,97.1%
NCCCc1nnc(CCC(=O)c2nc3ccccc3[nH]2)o1,98.3%,108%,97.3%,112%,115%,103%,106%,103%,111%,115%
N#Cc1c(N)[nH]c(S)c1C#N,105%,97.5%,108%,100%,107%,97.4%,90.9%,107%,120%,112%
CC(=O)c1nc2ccccc2n1CCn1cc(CC(N)C(=O)O)c2ccccc21 (centres undefined),90.3%,102%,93.6%,97.7%,115%,96.9%,103%,115%,103%,104%
COc1ccc(C(=O)/C=C/c2c(Cl)nc3c(c(C)nn3-c3ccccc3)c2-c2ccc(Br)cc2)cc1,105%,97.3%,109%,104%,106%,98.6%,104%,91.5%,111%,112%
O=C1OCC/C1=C\OCCCO/C=C1\CCOC1=O,102%,103%,100%,122%,107%,98.3%,98.7%,102%,141%,115%
O=C1OCCCCCCCCCC#Cc2ccccc21,97%,110%,126%,99.7%,133%,71.2%,103%,103%,100%,116%
CCCCCCC/C(=N\N=C(N)N)c1ccc(O)cc1,57.5%,-8.37% (active),56.9%,43.9%,26.7%,47.7%,51.9%,63.1%,-88.8% (active),53.4%
O=C(Nc1ncc([N+](=O)[O-])s1)c1cccc([N+](=O)[O-])c1,9.05% (active),29.3%,35.9%,25.3%,43.4%,8.27% (active),81.8%,18%,77%,84.6%

# — PubChem BioAssay (NCI)
